The text below walks through data of PubChem BioAssay.

The first experiment deals with Torsin-1A (Homo sapiens) (UniProt O14656). The experiment is described as follows: torsin A mutant lysate binding on microarrays – cell lysate, small-molecule microarray, COS7 lysate, 635/667 nm fluorescence, primary screen (AID 1150).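 Also: score pools 667 nm emission and signal to noise measuring lysate protein binding.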 The following applies: COS7 hTOR1A mutant lysate, 635 nm fluorescence, higher = more signal.
Torsin-1A (Homo sapiens), sequence (O14656 whole entry, looked up): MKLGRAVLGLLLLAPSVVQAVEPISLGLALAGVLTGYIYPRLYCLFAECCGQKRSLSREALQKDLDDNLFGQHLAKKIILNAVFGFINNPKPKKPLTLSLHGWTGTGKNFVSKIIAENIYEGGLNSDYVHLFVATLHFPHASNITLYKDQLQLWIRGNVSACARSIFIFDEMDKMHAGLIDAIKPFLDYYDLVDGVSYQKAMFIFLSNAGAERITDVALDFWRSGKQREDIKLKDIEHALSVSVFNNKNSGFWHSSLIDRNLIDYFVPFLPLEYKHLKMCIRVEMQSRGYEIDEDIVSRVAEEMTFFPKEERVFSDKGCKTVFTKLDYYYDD
Take `Cc1ccccc1/C=C/C=O`: the composite z-score was -0.62.
In turn, `COc1ccc([Si](C)(C)[C@H]2[C@H](CC(=O)N3Cc4ccccc4C[C@H]3CO)O[C@@]3(C(=O)N(Cc4cccc(I)c4)c4ccccc43)[C@@H]2C)cc1` showed a composite z-score of 2.17.
Compound `C=C(/C(=C/C[C@@H](OC(C)=O)c1ccc(CO)o1)c1cnc2ccccc2c1)C(C)C` had a composite z-score of 0.619.
The same measure, in the same setting: next, `[N-]=[N+]=NCc1ccccc1[C@@H]1OC(c2ccc(OCCCO)cc2)=N[C@]1(Cc1ccccc1N=[N+]=[N-])C(N)=O`: 0.373; `C=CCOC(=O)[C@H]1[C@@H]2C(=O)O[C@@H](c3ccccc3)[C@@H](c3ccccc3)N2[C@@H](c2ccc(OCCOC(=O)[C@H]3C[C@H]4C(=O)N[C@@H](CCCC[N+](C)(C)C)C(=O)N4[C@H]3c3ccc(O)cc3)cc2)[C@]12C(=O)Nc1ccccc12`: 0.846; `CC1CC/C=C\[C@H]2OC34C=CCN(Cn5nnc6ccccc65)C(=O)[C@H]3N(CCCO)C(=O)[C@@H]4C2C(=O)O1` (stereo partly drawn): -1.33.
In turn, `Cc1cc(C)c(C(O)C2C=CC3C(=O)NC(=O)C3N2Nc2ccccn2)c(C)c1` (stereo not drawn) registered a composite z-score of 0.736.
On the same count and under the same terms, next, `C=C[C@@H](C)[C@@H](OC(=O)Nc1ccc(OC)cc1)c1ccc(O)c2ccccc12`: -0.0324.
The same measure, in the same setting: next, `[N-]=[N+]=NCc1ccccc1[C@H]1OC(c2ccc(OCCCO)cc2)=N[C@@]1(Cc1ccccc1)C(=O)NCC(O)CO` (stereo partly drawn): 0.894; `C=CC[C@]1(C(=O)O)N=C(c2ccc(OCCCO)cc2)O[C@H]1c1ccccc1CN=[N+]=[N-]`: 0.416; `NC(=O)[C@@]1(CCS(=O)(=O)c2ccccc2)N=C(c2ccc(OCCCO)cc2)O[C@H]1c1ccccc1`: 0.799.
Compound `C=C(CCCC)/C(=C/C[C@H](OC(C)=O)c1ccc(CO)o1)c1cc(C(=O)OC)ccc1OC` yielded a composite z-score of -0.0953.
The same measure, in the same setting: next, `O=C1O[C@@H](c2ccccc2)[C@@H](c2ccccc2)N2[C@@H](c3ccc(O)cc3)[C@]3(C(=O)Nc4ccccc43)[C@@H](C(=O)NC[C@H](O)c3ccccc3)[C@H]12`: 0.371.

A further experiment relates to Sonic hedgehog protein (Shh). The experiment is described as follows: Sonic hedgehog microarray binding compounds – biochemical, small-molecule microarray, 635/667 nm fluorescence, primary screen (AID 1151).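 Also: Shh protein binding to compounds spotted on small-molecule microarray slides; score combines spot fluorescence intensity with signal-to-noise across triplicate slides.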 The following applies: 635 nm fluorescence, higher = more signal.
`O=C1O[C@H](c2ccccc2)[C@H](c2ccccc2)N2[C@H]1[C@@H](C(=O)NC[C@H](O)c1ccccc1)[C@]1(C(=O)Nc3ccc(C#CC4(O)CCCCCC4)cc31)[C@H]2c1ccccc1OCCO` came in with a composite z-score of 0.877.
Still for that read-out and setting: next, `O=C1OCCC=C[C@H]2OC34C=CCN(c5ccc6ccccc6c5)C(=O)[C@H]3N(CCCCCCO)C(=O)[C@@H]4C12` (stereo partly drawn): -0.305; `COC(=O)C(CC#Cc1ccc2c(c1)[C@]1(C(=O)N2)[C@H](C(=O)N2CCCCCCC2)[C@H]2C(=O)O[C@H](c3ccccc3)[C@H](c3ccccc3)N2[C@@H]1c1ccccc1OCCO)C(=O)OC`: 2.04; `[N-]=[N+]=Nc1ccccc1[C@@H]1OC(c2ccc(OCCCO)cc2)=N[C@]1(CCS(=O)(=O)c1ccccc1)C(=O)N1CCCCC1`: -0.394.
The same measure, in the same setting: next, `CCOC(=O)C[C@H]1[C@H](OC(=O)c2cc3ccccc3oc2=O)[C@@H](NC(=O)c2ccc3ccccc3c2)c2cc(OCCCO)ccc2N1C(=O)c1ccccc1`: 1.54; `COCCOC(=O)N1C(=O)[C@@]2(c3cc(C#CCCO)ccc31)[C@H](c1ccc(O)cc1)N1[C@H](c3ccccc3)[C@H](c3ccccc3)OC(=O)[C@H]1[C@@H]2C(=O)N1CCCCCCC1`: 1.65; `O=[N+]([O-])c1ccc(C[n+]2ccc(CCCO)cc2)o1`: 1.06.
On the same count and under the same terms, next, `COCCn1c(C(=O)N2CCCC2)cc2c1C[C@H]1CN(C(=O)c3ccccc3)[C@@](Cc3ccc(OC)cc3)(C(=O)OC)[C@@H]21`: -0.89; `O=C1c2ccccc2[C@](Cc2ccccc2I)(C(=O)O)[C@H](c2ccc(CO)cc2)N1Cc1ccccc1C(F)(F)F`: -0.489.
For `COc1ccc(C#Cc2ccc3c(c2)[C@]2(C(=O)N3)[C@H](C(=O)N3CCN(c4ncccn4)CC3)[C@H]3C(=O)O[C@H](c4ccccc4)[C@H](c4ccccc4)N3[C@@H]2c2ccc(O)cc2)cc1`, the composite z-score came to 0.88.
`Oc1ccc2cc[n+](Cc3cccc(OC(F)(F)F)c3)cc2c1` came in with a composite z-score of 1.89.
The same measure, in the same setting: next, `O=C1[C@H]2C=C(Br)[C@H](C[C@@H]2OCCOCCO)[C@@]12CO2`: 0.0806.
The same measure, in the same setting: next, `CC(c1ccccc1)C(O)C1C=CC2C(=O)N(Cc3ccccc3)C(=O)C2N1n1cnnc1` (stereo not drawn): -0.506; `COCCCNC(=O)[C@@]1(C)c2ccccc2C(=O)N(Cc2ccccc2)[C@H]1c1ccc(CO)cc1`: 0.182; `NC(=O)NCC#Cc1ccc2c(c1)[C@]1(C(=O)N2)[C@H](c2ccc(O)cc2)N2[C@H](c3ccccc3)[C@H](c3ccccc3)OC(=O)[C@H]2[C@@H]1C(=O)N1CCN(c2ncccn2)CC1`: -0.37.
Same read-out and setting: next, `C=C[C@H](C)[C@H](OC(=O)Nc1ccc(OC)cc1)c1ccc(O)c2ccccc12`: 0.9.
Compound `COCC1C2CC[C@H]3C(OCc4ccc(F)cc4C(F)(F)F)OC[C@]4(C)[C@H]3C2=C(CN4C(=O)OC(C)(C)C)[C@H](C)C1COC` (stereo partly drawn) displayed a composite z-score of -1.4.
Still for that read-out and setting: next, `C=CCN1C(=O)[C@]2(Cc3ccccc31)N=C(c1ccc(OCCCO)cc1)O[C@@H]2c1ccccc1`: 0.308; `[N-]=[N+]=NCc1ccccc1[C@@H]1OC(c2ccc(OCCCO)cc2)=N[C@]1(Cc1ccccc1)C(=O)O`: -0.934; `O=C(NCCN1CCOCC1)[C@@H]1c2ccccc2C(=O)N(Cc2cc(F)cc(C(F)(F)F)c2)[C@H]1c1ccc(CO)cc1`: 1.76.
The same measure, in the same setting: next, `O=c1cccc(-c2ccccc2)o1`: -0.379.
`O=C1O[C@@H](c2ccccc2)[C@@H](c2ccccc2)N2[C@@H](c3ccc(O)cc3)[C@]3(C(=O)Nc4ccccc43)[C@@H](C(=O)N3CCCCCCC3)[C@H]12` gave a composite z-score of 2.02.
In the case of `Cc1ccccc1/C=C/C=O`, the composite z-score was -0.0373.
Same read-out and setting: next, `COc1ccc([Si](C)(C)[C@H]2[C@H](CC(=O)N3Cc4ccccc4C[C@H]3CO)O[C@@]3(C(=O)N(Cc4cccc(I)c4)c4ccccc43)[C@@H]2C)cc1`: 2.15.
Turning to `C=C(/C(=C/C[C@@H](OC(C)=O)c1ccc(CO)o1)c1cnc2ccccc2c1)C(C)C`, the composite z-score is 2.04.
On the same count and under the same terms, next, `[N-]=[N+]=NCc1ccccc1[C@@H]1OC(c2ccc(OCCCO)cc2)=N[C@]1(Cc1ccccc1N=[N+]=[N-])C(N)=O`: -0.349.
`C=CCOC(=O)[C@H]1[C@@H]2C(=O)O[C@@H](c3ccccc3)[C@@H](c3ccccc3)N2[C@@H](c2ccc(OCCOC(=O)[C@H]3C[C@H]4C(=O)N[C@@H](CCCC[N+](C)(C)C)C(=O)N4[C@H]3c3ccc(O)cc3)cc2)[C@]12C(=O)Nc1ccccc12` gave a composite z-score of 1.18.
The same measure, in the same setting: next, `CC1CC/C=C\[C@H]2OC34C=CCN(Cn5nnc6ccccc65)C(=O)[C@H]3N(CCCO)C(=O)[C@@H]4C2C(=O)O1` (stereo partly drawn): 0.0837; `Cc1cc(C)c(C(O)C2C=CC3C(=O)NC(=O)C3N2Nc2ccccn2)c(C)c1` (stereo not drawn): -0.095; `C=C[C@@H](C)[C@@H](OC(=O)Nc1ccc(OC)cc1)c1ccc(O)c2ccccc12`: 1.53.
Still for that read-out and setting: next, `[N-]=[N+]=NCc1ccccc1[C@H]1OC(c2ccc(OCCCO)cc2)=N[C@@]1(Cc1ccccc1)C(=O)NCC(O)CO` (stereo partly drawn): -0.76; `C=CC[C@]1(C(=O)O)N=C(c2ccc(OCCCO)cc2)O[C@H]1c1ccccc1CN=[N+]=[N-]`: -0.0799.
On the same count and under the same terms, next, `NC(=O)[C@@]1(CCS(=O)(=O)c2ccccc2)N=C(c2ccc(OCCCO)cc2)O[C@H]1c1ccccc1`: -1.2.
For `C=C(CCCC)/C(=C/C[C@H](OC(C)=O)c1ccc(CO)o1)c1cc(C(=O)OC)ccc1OC`, the composite z-score came out at 1.53.
`O=C1O[C@@H](c2ccccc2)[C@@H](c2ccccc2)N2[C@@H](c3ccc(O)cc3)[C@]3(C(=O)Nc4ccccc43)[C@@H](C(=O)NC[C@H](O)c3ccccc3)[C@H]12` yielded a composite z-score of 0.142.
